In the library only some 1.2% were active in any assay of this set; here they are far more common.
RGS7-Gao = RGS7-Galphao binding modulators, primary screen, biochemical, multiplexed bead flow cytometry; actives lie on both sides; hit rate 0.35% among 220,000; binding response (% of control), % at 10 µM; Guanine nucleotide-binding protein G(o) subunit alpha (Homo sapiens), P09471; in the data active means binding response below about 49% or above about 150%; inconclusive means no clear call, values can overlap the other calls; inactive means in between;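 further: fluorescent Galphao held in activated GDP-AlF4 state binding bead-coupled RGS7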
Target sequence (P09471 whole entry, looked up): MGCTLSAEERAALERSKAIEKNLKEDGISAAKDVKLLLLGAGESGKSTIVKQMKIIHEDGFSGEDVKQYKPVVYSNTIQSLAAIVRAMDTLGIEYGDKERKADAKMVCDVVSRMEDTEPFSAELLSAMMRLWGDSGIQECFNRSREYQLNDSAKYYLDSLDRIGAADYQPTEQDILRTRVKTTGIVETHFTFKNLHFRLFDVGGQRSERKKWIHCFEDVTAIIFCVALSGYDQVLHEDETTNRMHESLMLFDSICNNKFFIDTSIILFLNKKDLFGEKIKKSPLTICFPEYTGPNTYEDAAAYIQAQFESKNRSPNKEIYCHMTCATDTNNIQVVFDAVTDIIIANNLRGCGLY
GSH fluor = compound fluorescence on glutathione beads, profiling panel, artefact control, biophysical, 488/530 nm, flow cytometry | GSH beads flow cytometry, compound fluorescence 488/530 nm; hits give high values | fluorescence (KMESF) at 10 µM | hit rate 0.25% among 190,000 | AID 1776, 2009; in the data active means fluorescence above about 89;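 further: glutathione beads carrying GST-tagged Bcl family fusion proteins plus one bare bead set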
Avidin fluor = green autofluorescence of compounds with avidin beads – biophysical, 488/530 nm, flow cytometry, artefact control, profiling panel | hit rate 0.38% among 220,000 | fluorescence (KMESF) at 10 µM | AID 1775, 2009 | compound fluorescence 488/530 nm; hits give high values; in the data active means fluorescence above about 47
RGS4-Gao reg = modulators of RGS4 binding to Galphao, primary screen, biochemical, multiplexed bead flow cytometry | hit rate 0.33% among 220,000 | AID 1415, 2008 | actives lie on both sides | binding response (% of control), % at 10 µM | Guanine nucleotide-binding protein G(o) subunit alpha (Homo sapiens), P09471; in the data active means binding response below about 49% or above about 150%; inactive means in between;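 further: fluorescent Galphao activated with aluminum fluoride binding bead-coupled RGS4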
RGS8-Gao reg = RGS8-Galphao binding modulators, primary screen, biochemical, multiplexed bead flow cytometry. hit rate 0.34% among 220,000. Guanine nucleotide-binding protein G(o) subunit alpha (Homo sapiens), P09471. response (percent of control binding), % at 10 µM. actives lie on both sides; in the data active means response below about 60% or above about 140%; inactive means in between;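 further: Galphao activated as the GDP aluminium fluoride complex binding bead-coupled RGS8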
RGS16-Gao HTS = modulators of RGS16 binding to Galphao, primary screen, biochemical, human proteins, multiplexed bead flow cytometry; hit rate 0.38% among 220,000; binding response (% of control), % at 10 µM; bead-based flow cytometry RGS16-Galphao binding, fluorescence; actives lie on both sides; AID 1441, 2008; Regulator of G-protein signaling 16 (Homo sapiens) + Guanine nucleotide-binding protein …;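 further: Galphao activated by GDP with aluminum fluoride before binding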
Target sequence (O15492 whole entry, looked up): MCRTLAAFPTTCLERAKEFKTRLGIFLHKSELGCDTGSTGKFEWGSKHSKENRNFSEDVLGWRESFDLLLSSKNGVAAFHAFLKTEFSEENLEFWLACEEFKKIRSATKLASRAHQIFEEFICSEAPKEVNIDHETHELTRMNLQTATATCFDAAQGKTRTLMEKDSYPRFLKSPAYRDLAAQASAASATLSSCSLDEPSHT
Target sequence (P09471 whole entry, looked up): as the sequence (P09471 whole entry, looked up) above
RGS-Gao = modulators of RGS–Galpha-o binding, primary screen, biochemical, multiplexed beads, flow cytometry, RGS4/7/8/16/19 | hit rate 99% among 1,600 | shares compounds with RGS16-Gao HTS | RGS4–Galpha-o binding response, % at 10 µM | multiplexed bead flow cytometry;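 further: fluorescently labeled Galpha-o bound to GDP with aluminium fluoride binding biotinylated RGS beads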
Biotin-avidin = disruption of biotin probe capture by avidin, counter-screen for RGS protein interaction modulators, biochemical, flow cytometry, bead-based; shares compounds with RGS16-Gao HTS; streptavidin beads, fluorescein-biotin binding; inhibition, % at 10 µM; 1,700 tested, under 10 active; AID 1783, 2009;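 active means inhibition above 50%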;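 further: median green fluorescence of gated singlet beads compared with DMSO control wells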
RGS8-Gao single = RGS8-Galphao binding modulators, confirmation, biochemical, multiplexed bead flow cytometry, single concentration; binding response (% of control), % at 10 µM; bead-based flow cytometry RGS8-Galphao binding, fluorescence; actives lie on both sides; hit rate 3% among 1,700; shares compounds with RGS16-Gao HTS; in the data active means binding response below about 72% or above about 130%; inactive means in between;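 further: Galphao activated as GDP AlF4 complex before binding bead RGS8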
RGS7-Gao confirm = RGS7-Galphao binding modulators, confirmation, biochemical, multiplexed bead flow cytometry, single concentration. shares compounds with RGS16-Gao HTS. bead-based flow cytometry RGS7-Galphao binding; actives lie on both sides. response (percent of control binding), % at 10 µM. hit rate 7.8% among 1,700. AID 1837, 2009; in the data active means response below about 75% or above about 130%; inactive means in between;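 further: fluorescent Galphao activated with GDP and aluminum fluoride binding bead-coupled RGS7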
RGS16-Gao conf = modulators of RGS16-Galphao protein binding, confirmation, biochemical, single concentration, multiplexed bead flow cytometry; shares compounds with RGS16-Gao HTS; bead-based flow cytometry; actives lie on both sides; response (% of control binding), % at 10 µM; hit rate 4% among 1,700; AID 1838, 2009; in the data active means response below about 74% or above about 130%; inactive means in between;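 further: Galphao activated as the GDP aluminium fluoride complex binding bead-coupled RGS16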
RGS4-Gao single = modulators of RGS4-Galphao protein binding, confirmation, biochemical, single concentration, multiplexed bead flow cytometry. shares compounds with RGS16-Gao HTS. actives lie on both sides. binding response (% of control), % at 10 µM. hit rate 4% among 1,700. AID 1840, 2009; in the data active means binding response below about 74% or above about 130%; inactive means in between
RGS19-Gao conf = regulators of RGS19-Galphao binding, confirmation, biochemical, single point, multiplexed bead flow cytometry | shares compounds with RGS16-Gao HTS | bead-based flow cytometry RGS19-Galphao binding; actives lie on both sides | response (percent of control binding), % at 10 µM | hit rate 5% among 1,700 | AID 1841, 2009; in the data active means response below about 50% or above about 160%; inactive means in between
Of the large screens only hits and unclear results are named; the others gave an inactive call (follow-up assays come after a bar, where shown); [ ] = remark or other dose. Unless noted, how the calls were made is not given here.

CC12CS(=O)(=O)CC1SC(=S)N2Cc1ccccc1 (centres undefined)	none
O=c1ccc2cc(O)c(O)cc2o1	RGS8-Gao reg 59 | RGS-Gao 57 | Biotin-avidin inactive | RGS8-Gao single inactive | RGS7-Gao confirm inactive | RGS16-Gao conf inactive | RGS4-Gao single inactive | RGS19-Gao conf inactive
COc1ccccc1NC(=S)NC(C)=O	none
O=c1[nH]c2cc3c(cc2cc1CN(CC1CCCO1)S(=O)(=O)c1ccc(Cl)cc1)OCCO3 (centres undefined)	RGS8-Gao reg 147[activator] | RGS-Gao 110 | Biotin-avidin inactive | RGS8-Gao single inactive | RGS7-Gao confirm inactive | RGS16-Gao conf inactive | RGS4-Gao single inactive | RGS19-Gao conf inactive
CC(=O)Nc1nc(C)c(CCCOc2ccc([N+](=O)[O-])cc2)c(=O)[nH]1	RGS7-Gao inconclusive, Avidin fluor 47, RGS4-Gao reg 153[activator] (no result: GSH fluor) | Biotin-avidin inactive | RGS8-Gao single inactive | RGS7-Gao confirm inactive | RGS16-Gao conf inactive | RGS4-Gao single inactive | RGS19-Gao conf inactive
COC(=O)c1c(C(=O)NCc2ccccc2)ncn1CC(O)COc1ccccc1 (centres undefined)	RGS16-Gao HTS -175 | RGS-Gao 58 | Biotin-avidin inactive | RGS8-Gao single inactive | RGS7-Gao confirm 74 | RGS16-Gao conf inactive | RGS4-Gao single inactive | RGS19-Gao conf inactive
CCc1ccc2c(c1)cc(CN(C(=S)Nc1cccc(C)c1)C1CC1)c1nnnn12	none
CC(C)(C)NC(=O)NC(=O)COC(=O)c1cccc(F)c1	none
CS(=O)(=O)N(CC(=O)NCc1ccco1)c1cccc([N+](=O)[O-])c1	RGS7-Gao inconclusive
O=C(Cc1noc2ccccc12)Nc1ccc2ccccc2c1	RGS16-Gao HTS 25 | RGS-Gao 91 | Biotin-avidin inactive | RGS8-Gao single inactive | RGS7-Gao confirm inactive | RGS16-Gao conf inactive | RGS4-Gao single inactive | RGS19-Gao conf inactive
NC(=O)C1CC(=O)N(c2ccc(OCc3ccccc3Cl)cc2)C1 (centres undefined)	none
CSc1nnc(NC(=O)c2ccc(C)c(S(=O)(=O)N3CCOCC3)c2)s1	RGS7-Gao 14, RGS4-Gao reg 18, RGS8-Gao reg 12, RGS16-Gao HTS 9.3 | Biotin-avidin inactive | RGS8-Gao single inactive | RGS7-Gao confirm inactive | RGS16-Gao conf inactive | RGS4-Gao single inactive | RGS19-Gao conf inactive
O=C(O)CSc1nc2ccccc2o1	none
COc1cc2c(cc1NC(=O)CSc1nnc(Cc3cccs3)n1Cc1ccco1)oc1ccccc12	none
O=C1CC(NNc2nc3ccccc3s2)C(=O)N1c1ccccc1 (centres undefined)	none
O=C(CSc1ncccn1)NCc1cccc(Cl)c1	none
O=C(Oc1cccc2cccnc12)c1ccco1	none
COc1ccccc1N1CCN(C(=O)CSc2nc(N)cc(=O)[nH]2)CC1	RGS7-Gao 277.0[activator], Avidin fluor 201 | RGS-Gao 88.2 | Biotin-avidin inactive | RGS8-Gao single inactive | RGS7-Gao confirm inactive | RGS16-Gao conf inactive | RGS4-Gao single inactive | RGS19-Gao conf inactive
CCOC(=O)C1CCCN(C(=O)/C=C/c2cc(OC)c(OC)c(OC)c2)C1 (centres undefined)	RGS7-Gao 170[activator], Avidin fluor 114 | RGS-Gao 103 | Biotin-avidin inactive | RGS8-Gao single inactive | RGS7-Gao confirm inactive | RGS16-Gao conf inactive | RGS4-Gao single inactive | RGS19-Gao conf inactive
Cc1ccc(OCC(=O)N/N=C/C=C/c2ccco2)cc1C	RGS8-Gao reg 60, RGS16-Gao HTS 3.6 | RGS-Gao 67 | Biotin-avidin inactive | RGS8-Gao single inactive | RGS7-Gao confirm inactive | RGS16-Gao conf inactive | RGS4-Gao single inactive | RGS19-Gao conf inactive
Cc1[nH]c2ccccc2c1C(c1ccncc1)N1CCN(c2ccccc2F)CC1 (centres undefined)	RGS7-Gao 160[activator], Avidin fluor 92 | RGS-Gao 119 | Biotin-avidin inactive | RGS8-Gao single inactive | RGS7-Gao confirm inactive | RGS16-Gao conf inactive | RGS4-Gao single inactive | RGS19-Gao conf inactive
COc1ccc2c(c1)c1nc(SCC(C)C)n(CCO)c(=O)c1n2C	RGS7-Gao 42, RGS4-Gao reg 41, RGS8-Gao reg 49 | Biotin-avidin inactive | RGS8-Gao single inactive | RGS7-Gao confirm inactive | RGS16-Gao conf inactive | RGS4-Gao single inactive | RGS19-Gao conf inactive
O=C(NCc1ccc2c(c1)OCO2)c1c[nH]c2ccc(S(=O)(=O)N3CCOCC3)cc2c1=O	none
Cc1cc(-n2c(=O)c(C#N)cc3c(=O)n4ccccc4nc32)no1	RGS16-Gao HTS -3.0 | RGS-Gao 89

Screening data: PubChem BioAssay, NMMLSC
